# Hits are enriched below; roughly 2.8% of the tested compounds scored in any of these assays.
# HEK293 tox – cytotoxicity counter-screen for GLP-1 receptor inverse agonists; AID 624418; Potency, µM (top dose mostly 38.3 µM), inactives show at the highest dose activity change, negative = inhibition, actives largely listed as inhibitors; HEK293 cAMP-luciferase reporter cells, luminescence, 24 h; 410,000 tested, 0.13% active;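 note: loss of luciferase light is scored as toxicity; % is set by controls: 0 for no effect and ±100 for the full control effect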
#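 Seeding density was 200 cells/uL; after overnight-length (12 h) culture, 23 nL compounds went on for 24 h at 37 °C. Readout used a luciferase detection reagent, luminescence taken after 12 min at room temperature.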
# GLP1R inv ag – inverse agonists of human GLP-1 receptor; P43220; HEK293 GLP-1R CRE-luciferase, luminescence, 24 h; GLP-1R form is constitutively active; Potency, µM (top dose mostly 38.3 µM), without a hit: top-dose activity change, negative = inhibition, most hits filed as inhibitors; 410,000 tested, 1.6% active; note: % is set by controls: 0 for no effect and ±100 for the full control effect; nearly all actives have a fitted effect of over 55% in size
# Target sequence (P43220 whole entry, looked up): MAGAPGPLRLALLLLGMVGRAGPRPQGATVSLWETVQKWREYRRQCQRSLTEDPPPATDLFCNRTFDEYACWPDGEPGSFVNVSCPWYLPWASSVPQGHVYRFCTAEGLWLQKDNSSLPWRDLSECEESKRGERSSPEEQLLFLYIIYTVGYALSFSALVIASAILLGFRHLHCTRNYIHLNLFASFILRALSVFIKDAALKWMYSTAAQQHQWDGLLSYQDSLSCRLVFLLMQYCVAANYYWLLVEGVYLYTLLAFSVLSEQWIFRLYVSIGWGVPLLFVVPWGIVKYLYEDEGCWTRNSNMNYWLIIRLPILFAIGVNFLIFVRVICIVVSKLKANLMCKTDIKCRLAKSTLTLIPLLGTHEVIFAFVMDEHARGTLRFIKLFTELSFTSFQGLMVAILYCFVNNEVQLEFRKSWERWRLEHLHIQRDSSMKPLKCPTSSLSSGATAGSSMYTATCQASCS
#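 Luminescence readout: a drop in cAMP-driven luciferase signal flags inverse agonism at a constitutively active GLP-1R stably expressed in HEK293. Compound exposure lasted 24 hr at 37 deg C, 5% CO2.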
# Mito fusion yeast – blocks mitochondrial division or promotes mitochondrial fusion; S. cerevisiae fusion-defective mutant growth rescue, CellTiterGlo 48 h; Potency, µM (top dose mostly 46.1 µM), without a hit: top-dose growth rescue (activation), hits mostly activators; 320,000 tested, 0.23% active; note: % of control where 0% means no effect; nearly all actives have a fitted effect of over 45% in size
#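 Read-out: ATP-based luminescence (CellTiterGlo, 10 min ambient) reporting growth of fusion-defective ts yeast after 48 hours at 37C on glycerol/ethanol YPEG medium in the presence of compound.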
# GLP-1R agonist – activates the human GLP-1 receptor; P43220; 380,000 tested, 0.007% active; Potency, µM (series often up to 45.6 µM), without a hit: at the highest dose activation, usual class: activators; HEK293 GLP-1R CRE-luciferase, luminescence, 4-6 h; cells express a hypersensitive GLP-1R form; note: % of control where 0% means no effect
# BRCA1 expr act – increases BRCA1 expression; 380,000 tested, 1.1% active; MCF7-BRCA1-FFLuc reporter, luminescence, 48 h; response scale: scaled: vehicle 0%, 10 µM genistein 100%; Potency, µM (top dose mostly 46.1 µM), for the others: at the highest dose activation, usual class: activators; note: nearly all actives have a fitted effect of over 80% in size
#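 Cells: MCF7-BRCA1-FFLuc, 2000/well. Exposure: 48 h, 37 °C, 5% CO2. Read: luminescence, 15 min post-substrate. Controls: genistein 10 microM (maximal activation), DMSO (neutral).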
# An asterisk follows results filed as active; ? = inconclusive; · = no result given; [ ] = remark or other dose. Calls come from the whole dose curve; as a rule, active = well fitted curve in the direction sought with a large enough effect; inconclusive = small, poorly fitted or top-dose-only effect, or another doubt; inactive = no such curve, though single readings can be large; an effect the other way counts as inactive or inconclusive. Potency is the fitted concentration of half-maximal effect.
SMILES,HEK293 tox,GLP1R inv ag,Mito fusion yeast,GLP-1R agonist,BRCA1 expr act
COc1ccc(-c2ccc(SCC(=O)NC3CCCCC3)nn2)cc1,18%,9%,-4%,7%,?
COc1ccc(-c2ccc([C@H]3[C@H]4C=CC[C@@H](C)[C@@H]4C(=O)N3Cc3ccccc3)c(F)c2)cc1C,4%,4.5µM*,0%,3%,-49%
CSCCC(NC(=O)c1ccc(Cl)cc1Cl)C(=O)OCC(N)=O (centres undefined),-7%,9%,1%,9%,-8%
CC1CCC(NC(=O)CCNC(=O)c2ccc(Br)cc2)CC1 (centres undefined),8%,3%,3%,7%,4.5µM*
CCOc1cc(CNCC(C)C)c(Cl)cc1OCC(=O)Nc1ccccc1,-7%,11µM*,-1%,15%,0%
Cc1cccnc1NC(N)=S,3%,6%,-3%,-4%,-6%
NC(=S)NN=Cc1nccc2c(C(F)(F)F)cccc12,?,1.3µM*,·,3%,-51%
CC1(C(=O)OCC(=O)N2c3ccccc3Sc3ccccc32)CC1(Cl)Cl (centres undefined),16%,11µM*,24%,5%,-23%
NC(=O)C1CCN(c2nc(-c3ccc(Br)cc3)cs2)CC1,4%,8%,-27%,4%,1.8µM*
CCCCc1ccc(-c2csc(/C(C#N)=C\c3ccco3)n2)cc1,3%,60%,-1%,1%,10µM*
COc1ccc(/C=C(\CC(=O)O)c2nc3ccccc3o2)cc1,2%,8%,17%,11%,38%
COC(=O)N(C)C[C@@H]1OCc2ccccc2-c2c(n(C)c3ccccc23)C(=O)N([C@H](C)CO)C[C@@H]1C,3%,?,·,-3%,-16%
COc1cccc(OCc2cc(C(=O)NCc3ccccn3)no2)c1,1%,16%,-1%,0%,13µM*
C/C(=N\NC(=O)c1sccc1C)c1cccnc1,0%,14%,0%,1%,2.8µM*
C/C(=N\N=C1\NC(=O)C(CC(=O)Nc2ccc(Cl)cc2)S1)c1ccco1 (centres undefined),7%,?,-2%,6%,-48%
COc1cc(/C=N/Nc2ccccc2)ccc1O,6%,2.5µM*,-20%,12%,-21%
Cc1cc(C)nc(N/N=C/c2ccccc2OCc2ccc(Br)cc2)n1,12%,-7%,13%,-3%,-15%
Cc1ccc(CCN2CC(C(=O)NCCN(C)C)CC2=O)cc1 (centres undefined),2%,5%,3%,11%,-12%
CN1C(=S)SC(N2OC3C(=O)N(c4ccccc4)C(=O)C3C2c2ccccc2)C1(C)C (centres undefined),·,·,-1%,·,·
Cc1nc2c3ccccc3nc(NNC(=O)CCC(=O)NC(C)C)n2n1,-6%,29%,0%,-12%,11%
O=C(CCSc1ccccc1)NC1CCCCCC1,3%[7.66 µM],-4%[7.66 µM],12%,12%,7.1µM*
O=S(=O)(c1ccc(Cl)cc1)N1CCN(C(=S)Nc2ccc(F)c(Cl)c2)CC1,-17%,8.9µM*,0%,-6%,-83%
CC1CCCN(C(=O)COc2ccc(-c3ccccc3)cc2)C1 (centres undefined),-14%,11µM*,30%,19%,96%
O=C(NCC(c1ccco1)N1CCCCC1)C(c1ccccc1)c1ccccc1 (centres undefined),0%,11µM*,0%,5%,-5%
CCOC(=O)c1ccc(NS(=O)(=O)c2c(C)n(C)c(=O)n(C)c2=O)cc1,-5%,5%,0%,9%,2%
SMILES,HEK293 tox,GLP1R inv ag,Mito fusion yeast,GLP-1R agonist,BRCA1 expr act
CNc1nnc(CSc2nc3ccccc3s2)s1,3%,33%,7%,13%,11µM*
O=C1c2ccccc2S(=O)(=O)N1CC1CC(c2ccccc2)=NO1 (centres undefined),18%,81%,11%,0%,11µM*
N#C/C(=C(/O)COC(=O)CCc1ccc(S(=O)(=O)N2CCOCC2)cc1)c1nc2ccccc2[nH]1,?,?,2%,-5%,-29%
Cc1nc(C)n(CC(O)COc2ccc3c(c2)CCC3)n1 (centres undefined),1%,-20%,-3%,0%,8%
COc1cccc(NC(=O)CN2C(=O)NC3(CCc4ccccc43)C2=O)c1 (centres undefined),2%,-1%,-2%,2%,-2%
Cc1cc(=O)oc2c(C)c(OCC(=O)N3CCN(c4ccccc4)CC3)ccc12,-9%,3%,11%,8%,0%
COc1cccc(C(=O)O/N=C(\N)c2ccccn2)c1OC,10%,7.9µM*,7%,-10%,-7%
O=C(Cc1ccc(Cl)cc1)Oc1cccc2cccnc12,2.5µM*,-1%,3%,22%,-37%
COc1ccc(CCn2c(=O)c3cccnc3n(Cc3ccc([N+](=O)[O-])cc3)c2=O)cc1OC,-4%,2%,-4%,-6%,7%
O=C(CCN1C(=O)C2C3C=CC(C3)C2C1=O)Nc1ccc2ncccc2c1 (centres undefined),-4%,9%,0%,-14%,3%
Cc1cccc(C)c1NC(=O)c1c[nH]c2ccccc12,-8%,?,-1%,10%,3.5µM*
COc1ccccc1N1CCN(/N=C/C=C\c2ccco2)CC1,-20%,?,-1%,-18%,2.8µM*
COc1ccc(/C=C2/SC(=S)N(CCCC(=O)Nc3ccc(O)cc3)C2=O)cc1,?,5.6µM*,-2%,5%,-68%
O=C(Nc1cnn(Cc2ccc(F)cc2)c1)c1cnccn1,2%,31%,-3%,-16%,49%
COc1cccc(NC(=S)N/N=C2\CC(C)(C)Oc3ccc(O)cc32)c1,?,7.1µM*,-2%,3%,-20%
c1ccc(-c2noc(-c3cccc4ccccc34)n2)nc1,-2%,?,10%,-1%,-15%
COc1cccc(-c2nnc(NC(=O)c3ccc(Cl)s3)o2)c1,?,?,3.5µM*,-6%,-16%
COc1ccc(-c2nnc(COc3ccc(Br)cc3C)o2)cc1,-8%,?,·,20%,18%
O=C(NCC1CCCO1)c1cc(S(=O)(=O)Nc2ccc(Br)cc2)ccc1Cl (centres undefined),9%,-20%,5%,-10%,-13%
CC(C)C(=O)Nc1ccc(N2CCN(C(=O)c3cccs3)CC2)cc1,-19%,-18%,2%,-6%,-8%
CCOc1c2c(nc3ccc(Cl)cc13)CCC2,12%,0%,-4%,12%,10%
Cc1ccc(-c2csc(NC(=O)COC(=O)c3cccc(S(=O)(=O)N4CCOCC4)c3)n2)cc1,8%,15%,-3%,1%,5µM*
COc1ccc(-c2cc(C(=O)Nc3cccc(C(C)=O)c3)no2)cc1,-3%,5%,1%,-15%,24%
